The supplement of paper PMC11577813, “Eurasian spruce bark beetle detects lanierone using a highly expressed specialist odorant receptor, present in several functional sensillum types” (BMC Biology, 2024)
± gives the standard deviation of the averaged measurements.

Experiments:
[1] = system: (+)-isopinocamphone A-neuron OSN class; assay: net action potential response of A-neuron (blank-subtracted) (spikes/s (Hz)); higher = stronger excitation; details: 10 µg on filter paper; neuron: A neuron (large spike amplitude)
Procedure, shortened: (§1)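 A humidified, charcoal-filtered airstream of 1.8 L/min passed over one fixed antenna of a live lab-reared adult Ips typographus during single sensillum recording with tungsten electrodes. Stimuli were 0.5 s pulses at 0.3 L/min from a pipette holding filter paper with 10 μg of compound in paraffin oil. Firing of the large-amplitude A-neuron or small-amplitude B-neuron was taken as a spike rate after pre-stimulus subtraction in AutoSpike, conversion to spikes/s, blank subtraction and averaging across sensilla. The windows were 0.5 s long, with 1–4 sensilla.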

[2] = system: (+)-trans-4-thujanol A-neuron OSN class; assay: as above; details: 10 µg on filter paper; neuron: A neuron (large spike amplitude)
Procedure, shortened: as §1

[3] = system: (5S,7S)-trans-conophthorin A-neuron OSN class; assay: as above; details: 10 µg on filter paper; neuron: A neuron (large spike amplitude)
Procedure, shortened: as §1

[4] = system: myrcene A-neuron OSN class; assay: as above; details: 10 µg on filter paper; neuron: A neuron (large spike amplitude)
Procedure, shortened: as §1

[5] = system: p-cymene A-neuron OSN class; assay: as above; details: 10 µg on filter paper; neuron: A neuron (large spike amplitude)
Procedure, shortened: as §1

[6] = system: lanierone-responsive B-neuron OSN class (ItypOR36); assay: net action potential response of lanierone B-neuron (blank-subtracted) (spikes/s (Hz)); higher = stronger excitation; details: 10 µg on filter paper, neuron: B neuron (small spike amplitude)
Procedure, shortened: as §1

[7] = system: ipsdienol A-neuron OSN class; assay: net action potential response of A-neuron (blank-subtracted) (spikes/s (Hz)); higher = stronger excitation; details: 10 µg on filter paper; neuron: A neuron (large spike amplitude)
Procedure, shortened: as §1

[8] = co-localized A-neuron class: (4S)-cis-verbenol
[9] = co-localized A-neuron class: (5S,7S)-trans-conophthorin
[10] = co-localized A-neuron class: (+)-isopinocamphone
[11] = co-localized A-neuron class: (+)-trans-4-thujanol
[12] = co-localized A-neuron class: ipsdienol
[13] = co-localized A-neuron class: myrcene
[14] = co-localized A-neuron class: p-cymene

Structure (SMILES)	net action potential response [1]	net action potential response [2]	net action potential response [3]	net action potential response [4]	net action potential response [5]	net action potential response [6, 8]	net action potential response [6, 9]	net action potential response [6, 10]	net action potential response [6, 11]	net action potential response [6, 12]	net action potential response [6, 13]	net action potential response [6, 14]	net action potential response [7]
CC1=CCC2CC1C2(C)C (stereo not drawn) [(-)-α-Pinene]	4 ± 3.5	-0.5 ± 1.9	2.67 ± 3.1	2	5.33 ± 6.4	-6 ± 4	-1.33 ± 2.3	2 ± 2	0 ± 5.7	-1.33 ± 4.2	2	-5.33 ± 4.6	
CC12CCC(CC1=O)C2(C)C (racemic) [(±)-Camphor]	125 ± 40	2 ± 5.7	5.33 ± 7	-6	6.67 ± 16	-2.67 ± 3.1	0	-6.67 ± 2.3	-1.5 ± 1	-2.67 ± 6.1	-2	1 ± 1.4	-0.667 ± 5
COc1ccc(C)cc1 [4-Methyl anisole]	7.33 ± 4.6	6.5 ± 3.4	2 ± 2	-4	44 ± 12	-1.33 ± 8.3	2 ± 3.5	2.67 ± 1.1	-2 ± 6.7	0.667 ± 10	-8	-2.67 ± 3.1	4 ± 2
CC(=O)OCCC(C)C [3-Methylbutyl acetate]	4.67 ± 4.2	3.33 ± 3.1	-2.67 ± 4.6	10	6.67 ± 5	-8 ± 5.3	1.33 ± 2.3	3.33 ± 3.1	0 ± 5.3	2	-6	-2 ± 3.5	
CC(C)[C@@]12CC[C@@](C)(O)[C@@H]1C2 [(+)-trans-4-Thujanol]	11.3 ± 16	133 ± 37	-1 ± 1.1	-4	37.3 ± 13	-3.33 ± 4.2	0 ± 5.9	0.667 ± 1.1	-6.5 ± 5.5	-0.667 ± 2.3	2	-1.33 ± 3.1	-4 ± 4
CC[C@H]1O[C@]2(C)CCC[C@H]1O2 (racemic) [(±)-exo-Brevicomin]	-0.667 ± 4.2	2.5 ± 2.5	173 ± 40	6	0 ± 2	0 ± 2	-4 ± 2	-2	-1 ± 1.1	4 ± 12	2	-3.33 ± 2.3	
OCCc1ccccc1 [2-Phenylethanol]	7.33 ± 3.1	3.5 ± 4.7	0 ± 1.6	0	2.67 ± 3.1	-4 ± 2	-3 ± 3.8	2 ± 3.5	1 ± 3.5	-3.33 ± 11	2	6 ± 10	-2.67 ± 3.1
CCC/C=C\CO	18 ± 19	25.5 ± 12	-2 ± 6	2	0	2 ± 11	2 ± 5.3	-7.33 ± 4.6	2 ± 3.6	0.667 ± 3.1	6	2.67 ± 4.2	
C=CCc1ccc(OC)c(OC)c1 [Eugenol methyl ether]	-0.667 ± 5.8	0 ± 1.6	4 ± 2.3	0	4.67 ± 5	0 ± 8.7	-3 ± 5	4.67 ± 9	-2 ± 1.6	-1.33 ± 5	0	-3.33 ± 9.4	1.33 ± 1.1
CCCCCC=O [Hexanal]	4.67 ± 3.1	0.5 ± 4.4	2.67 ± 7.6	4	2 ± 3.5	0.667 ± 3.1	-0.667 ± 1.1	-1.33 ± 9	-3 ± 2.6	-3.33 ± 4.2	2	3.33 ± 4.6	0.667 ± 2.3
CCC(C)CO (racemic) [(±)-2-Methyl-1-butanol]	0 ± 2	2.5 ± 6.8	5 ± 1.1	4	8 ± 4	0 ± 3.5	2 ± 3.3	-2 ± 2	3.5 ± 3	-1.33 ± 5	-4	-2 ± 4	
CC(=O)OCCc1ccccc1 [2-Phenethyl acetate]	0.667 ± 3.1	2.5 ± 4.1	2 ± 2	8	-1.33 ± 4.6	5.33 ± 13	-0.667 ± 3.1	-1.33 ± 3.1	0.5 ± 4.1	-6.67 ± 7	-6	-5.33 ± 2.3	
CC12CCC(CC1)C(C)(C)O2 [1,8-Cineole]	-2.67 ± 2.3	1 ± 3.8	2.67 ± 10	8	13.3 ± 11	4 ± 9.2	-6.67 ± 6.1	0.667 ± 4.2	-1 ± 2.6	0 ± 10	-4	0 ± 5.3	
C[C@H]1C(=O)C[C@H]2C[C@@H]1C2(C)C [(-)-Pinocamphone]	119 ± 57	-0.5 ± 1.9	2 ± 2	0	3.33 ± 3.1	-2 ± 2	-4 ± 8.7	-1.33 ± 1.1	1 ± 3.8	0 ± 6	4	-2 ± 3.5	-2.67 ± 1.1
C=Cc1ccc(OC)cc1 [4-Vinyl anisole]	-0.667 ± 4.2	1.5 ± 3.4	-1.33 ± 3.1	-2	15.3 ± 14	1.33 ± 9	3.33 ± 4.6	1.33 ± 9.2	-2.5 ± 5.5	2.67 ± 6.4	0	0 ± 7.2	
C[C@]12CCC[C@](C)(OC1)O2 (racemic) [(±)-Frontalin]	2 ± 5.3	1 ± 3.5	96 ± 57	-8	1.33 ± 1.1	-1.33 ± 8.1	-2 ± 2	0 ± 7.2	0.5 ± 4.1	0 ± 4	0	-4 ± 4	2 ± 3.5
CC1=CCC2C(C1)C2(C)C (single isomer, unassigned; (+)) [(+)-3-Carene]	2 ± 5.3	7.5 ± 6.8	6.67 ± 4.6	12	50.7 ± 18	1.33 ± 13	3.33 ± 2.3	-2.67 ± 5	-2.5 ± 2.5	-1.33 ± 4.2	-2	-3.33 ± 4.2	
CC(=O)OCc1ccccc1 [Benzyl acetate]	4 ± 3.5	0 ± 2.8	1.33 ± 4.2	-4	0 ± 4	2.67 ± 6.4	2 ± 5.3	3.33 ± 6.1	-0.5 ± 1.9	-6.67 ± 3.1	0	0.667 ± 4.2	-0.667 ± 5
c1ccc2c(c1)CCO2 [2,3-Dihydrobenzofuran]	2 ± 2	-1.5 ± 1.9	1.33 ± 3.1	-6	6.67 ± 5.8	3.33 ± 9.2	-0.667 ± 4.2	0.667 ± 11	2.5 ± 3.4	-3.33 ± 3.1	-2	6 ± 8.7	
CC(=O)OC/C=C(\C)CCC=C(C)C [Geranyl acetate]	0.667 ± 7	0	2 ± 7.2	-4	1 ± 1.4	-2.67 ± 7.6	-2 ± 9.2	-0.667 ± 2.3	-2 ± 4.3	-2 ± 5.3	0	-2 ± 5.7	
CC1=CC(=O)[C@@H]2C[C@H]1C2(C)C [(-)-Verbenone]	0.667 ± 1.1	1 ± 4.8	-5 ± 4.8	-6	-0.667 ± 3.1	1.33 ± 6.4	-0.667 ± 1.1	-4.67 ± 6.1	4 ± 6.7	2 ± 4	6	2 ± 2	
C=CC(=C)CC(O)C=C(C)C (racemic) [(±)-Ipsdienol]	-4.67 ± 1.1	-1.5 ± 1.9	-2.5 ± 1.9	40	-1.33 ± 4.2	2.67 ± 15	-0.5 ± 3.4	-2.67 ± 4.2	0 ± 1.6	-4.67 ± 10	-4	-0.667 ± 1.1	
